Compounds with a hit are over-represented: about 7.4% of the library has one in this group of screens.
NPC1 promoter act: activates the NPC1 promoter. Huh7 NPC1 promoter luciferase reporter, 24 h. Potency, µM (titrated, usually from 9.22 µM), for the others: at the top dose activation, hits mostly activators. 2.4% of 320,000 active; also: % of control where 0% means no effect; nearly all actives have a fitted effect of over 60% in size
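Luminescence from an NPC1 promoter-driven luciferase reporter in stably transfected Huh7 cells was measured after 24 h compound treatment at 37 °C, followed by 10 min ambient incubation with luciferase detection reagent.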
SMN2 splice up: enhancers of SMN2 splice variant expression | Potency, µM (series often up to 46.1 µM), without a hit: at the highest dose activity change, positive = activation, usual class: activators | HEK293 SMN2-luciferase splicing reporter, luminescence, 30-36 h | AID 1458 | 2.8% of 210,000 active; also: % of control where 0% means no effect; nearly all actives have a fitted effect of over 55% in size
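qHTS luciferase splicing reporter: luminescence rises when SMN2 exon 7 is included in transfected HEK293 cells. Compound exposure lasted 30-36 h at 37C, with 4.5 mM final sodium butyrate as control, followed by a ONE-Glo read.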
FLuc modulator: counter-screen for miR-21 project: firefly luciferase inhibitors or activators; purified FLuc, Km substrates, luminescence inhibition; Potency, µM (top dose mostly 57.5 µM), inactives show at the highest dose activity change, negative = inhibition, most hits filed as inhibitors; 6.9% of 360,000 active; AID 588342;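 also: plate controls were vehicle for no effect and reference inhibitor for full effect; nearly all actives have a fitted effect of over 55% in size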
Target sequence (P08659 whole entry, looked up): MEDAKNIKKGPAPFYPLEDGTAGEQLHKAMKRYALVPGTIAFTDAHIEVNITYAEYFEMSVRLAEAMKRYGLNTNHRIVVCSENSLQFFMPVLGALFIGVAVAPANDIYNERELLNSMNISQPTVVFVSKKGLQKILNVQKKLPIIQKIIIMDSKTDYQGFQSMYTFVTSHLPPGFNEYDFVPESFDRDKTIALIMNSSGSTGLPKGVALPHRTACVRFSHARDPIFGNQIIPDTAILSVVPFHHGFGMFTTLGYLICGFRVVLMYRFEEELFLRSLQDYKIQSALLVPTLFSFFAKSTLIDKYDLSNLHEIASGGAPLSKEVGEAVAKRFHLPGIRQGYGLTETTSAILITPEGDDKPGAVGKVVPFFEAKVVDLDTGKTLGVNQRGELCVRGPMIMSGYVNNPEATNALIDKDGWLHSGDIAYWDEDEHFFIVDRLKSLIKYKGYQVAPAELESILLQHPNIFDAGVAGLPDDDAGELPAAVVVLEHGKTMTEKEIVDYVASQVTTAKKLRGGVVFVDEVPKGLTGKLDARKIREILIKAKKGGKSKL
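Purified P. pyralis luciferase (10nM final) with 10uM D-luciferin and 10uM ATP (Km levels) in 50mM Tris acetate pH 7.5, 10mM Mg acetate, 0.01% Tween-20, 0.05% BSA; qHTS 6-point titration, ~60 µM downward; luminescence read.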
ELG1 genotox: induces genotoxicity in HEK293T cells with luciferase-tagged ELG1 | Potency, µM (highest dose often 46 µM), for the others: top-dose activity change, positive = activation, actives largely listed as activators | AID 504466 | 1.3% of 330,000 active | HEK293T ELG1-luciferase reporter, luminescence, 16 h; also: % of control where 0% means no effect; nearly all actives have a fitted effect of over 60% in size
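Cells (2,000/well) expressing the ELG1-luciferase fusion are dosed by pin tool and kept 16 hr at 37 °C, 5% CO2. Signal comes from ONE-Glo luciferase reagent after 30 min at room temperature.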
Rab9 prom act: activators of Rab9 promoter. Huh7 Rab9 promoter-luciferase reporter, luminescence, 24 h. Potency, µM (top dose mostly 9.22 µM), without a hit: top-dose activation, negative = inhibition, actives largely listed as activators. 2.8% of 320,000 active. AID 485297; also: % of control where 0% means no effect; nearly all actives have a fitted effect of over 60% in size
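Luminescence read-out: Huh7 cells stably expressing Rab9-luciferase, treated 24 h with compound at 37 °C, then lysed with luciferase reagent for 10 min at ambient before reading.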
An asterisk follows results filed as active; ? = inconclusive; · = no result given; [ ] = dose if it differs, or a comment. Calls follow the shape of the dose curve; as a rule, active = well fitted curve in the direction sought with a large enough effect; inconclusive = small, poorly fitted or top-dose-only effect, or another doubt; inactive = no such curve, though single readings can be large; an effect the other way counts as inactive or inconclusive. Potency is read from the fitted curve at half-maximal effect.

SMILES	NPC1 promoter act	SMN2 splice up	FLuc modulator	ELG1 genotox	Rab9 prom act
CCOC(=O)c1cn2ccc(C)cc2n1	23%	·	?	?	27%
O=C(Nc1nncs1)c1ccc2c(c1)OCO2	23%	·	15µM*	?	30%
Cc1cccc(OCCCC(=O)Nc2nccs2)c1C	-1%	·	-1%	-2%	-10%
Cc1nc2c(c(SCC(=O)Nc3ccccc3C(F)(F)F)n1)CCC2	·	·	-2%	·	·
O=C(Nc1ccc2c(c1)CCC2)c1c(F)cccc1Cl	1.6µM*	14µM*	9.5µM*	9.2µM*	1.3µM*
COc1ccc(/C=C/C(=O)NC(=S)Nc2ccc(S(=O)(=O)Nc3ccc(OC)nn3)cc2)cc1	-11%	7%[1.84 µM]	?	-4%	0%
COc1ccc(/C=N/NC(=O)c2cc(C)n(-c3ccccc3)c2C)cc1OC	-20%	17%	8.5µM*	7%	22%
Cc1ccc(C(=O)N2CCCCC2C(=O)O)cc1S(=O)(=O)N1CCCCC1 (stereo not given)	·	·	·	6%	·
CCNC(=O)NC(=O)C(C)OC(=O)CCCSc1nc2ccccc2s1 (stereo not given)	1%	-10%	-15%	0%	-3%
O=C(CC1C(=O)Nc2ccccc2N1CC(=O)N1CCCC1)Nc1ccc(Br)cc1 (stereo not given)	5%	·	-17%	-1%	4%
CCCCNC(=S)Nc1ccc(SC(F)F)cc1	10%	10%	17µM*	-1%	19%
COC(=O)c1ccccc1N=Nc1c(N)[nH][nH]c1=O	-2%	·	11µM*	-8%	-4%
CCCN1C(=O)CC(c2ccco2)Sc2ccccc21 (stereo not given)	-2%	3%	0%	8%	-6%
COC(=O)c1ccc(C(/C=C/[C@@H](C)C(=O)NCc2cc(C)n(C)n2)NC(=O)OCc2ccccc2)cc1 (stereo not given in full)	·	11%	·	·	·
COc1cc(N2CCCC2)c(OC)cc1/C=c1/sc2nc3ccccc3n2c1=O	?	-39%	?	1%	?
O=c1[nH]c(/C=C2\C=Nc3ccccc32)c(O)n1Cc1ccccc1F	-11%	-18%	-18%	-6%	-24%
CC(C)c1cc(C(=O)O)c2cnn(C(C)C)c2n1	2%	·	6%	0%	0%
CN(C1CCCCC1)S(=O)(=O)c1cc2c(cc1Cl)NC(=O)CO2	-5%	·	1%	-5%	-3%
c1ccc(CCSc2ncnc3nc[nH]c23)cc1	?	-7%	15µM*	7%	?
CC(C)C[C@@H](CC(=O)N[C@@H](CCC(=O)O)CC(=O)O)NC(=O)[C@@H]1CNCC[C@H]1NC(=O)C[C@H](CCCN)NC(=O)C[C@H](Cc1c[nH]c2ccccc12)NC(=O)[C@@H]1CNCC[C@H]1N	·	10%	·	·	·
CCN(CC(=O)Nc1ccc2c(c1)OCCO2)C(=O)COc1cc(C)ccc1Cl	1%	·	-17%	0%	-4%
Cc1ccc(S(=O)(=O)N2CCCCC2)cc1C(=O)N1C(C)CCCC1C (stereo not given)	·	·	·	-6%	·
COCCn1nnnc1C(C(C)C)N1CCSCC1 (stereo not given)	-7%	·	5%	0%	-2%
COc1ccccc1NC(=O)c1c[nH]c2ccccc12	?	·	21µM*	?	26%
CC(C)c1ccc(-c2noc(SCC(=O)N3CCCCC3C)n2)cc1 (stereo not given)	·	·	3µM*	·	·
SMILES	NPC1 promoter act	SMN2 splice up	FLuc modulator	ELG1 genotox	Rab9 prom act
Cc1nc2sc(-c3ccccc3)cc2c(=O)n1/N=C/N(C)C	2.5µM*	11µM*	19µM*	?	2.8µM*
Cc1ccc(NC(=O)CN2CCCCCC2)c(Br)c1	4µM*	11%	12µM*	?	4µM*
N#Cc1c(NC(=O)/C=C/c2ccco2)sc2c1CCCC2	?	3.5µM*	4.8µM*	2.9µM*	?
Cc1ccc(Nc2nc3ccccc3c3nnc(C)n23)cc1Cl	·	·	-11%	·	·
Cc1ccc(C(=O)/C=C/c2ccc3ncccc3c2)cc1	13%	·	3.8µM*	?	13%
CC(C)CCNC(=O)CCCOc1cc(=O)n(C)c2ccccc12	-8%	13µM*	5%	?	-1%
CCc1ccc(-n2c(CCC(=O)O)ccc2-c2cccs2)cc1	·	2%	13µM*	·	·
CN(C)c1ccc(/C=N/N=C/c2ccccc2O)cc1	0.45µM*	-44%	0.3µM*	?	0.56µM*
Cc1c(C(=O)NC2CCCC2)oc2ccccc12	9%	·	?	7%	16%
CC[C@]12c3[nH]c4ccc(Cl)cc4c3CCN1C(=O)[C@@H](CC(=O)NCCC1=CCCCC1)C[C@@H]2C(=O)N1CCN(C(=O)c2ccco2)CC1	·	·	·	-10%	·
COc1ccc(/C=C/C(=O)OCC(=O)NCc2ccccc2Cl)cc1OC	·	·	·	2%	·
COc1ccc(-n2c(SCC(=O)NC3CC3)nc3ccccc3c2=O)cc1OC	-7%	·	6%	7%	5%
O=C(/C=C/c1ccco1)Nc1sc2c(c1C(=O)O)CCC2	3.5µM*	28µM*	13µM*	2%	?
Brc1ccc(-c2cn3ccccc3n2)cc1	0.71µM*	·	0.76µM*	?	0.4µM*
COc1ccc2c(c1)O[C@@H](c1cccc(C(F)(F)F)c1)[C@H](OC(=O)NCc1ccco1)C2=O	·	1%	·	·	·
O=C(O)/C(=C\c1ccc(Br)cc1)NC(=O)c1cccs1	-5%	·	4%	2%	1%
Cc1c(C)n(CCCN(C)C)c2ncnc(Nc3ccc(F)cc3)c12	-1%	·	-5%	0%	7%
Cc1cccc(-c2nc(SCCCOc3ccccc3Cl)n3[nH]c(=O)cc3n2)c1	·	·	6.7µM*	·	·
Cc1ccc(C(=O)CSc2nnnn2C(C)C)c(C)c1	2.8µM*	0.79µM*	0.67µM*	?	2.8µM*
COC(=O)C1CCN(C(=O)c2cc(S(=O)(=O)N3CCCCC3)ccc2Cl)CC1	1%	·	-1%	3%	0%
Cc1ccc(-c2nnc(SCC#CCOC(=O)c3cccs3)o2)cc1	18%	6%	19µM*	12%	20%
CC(C)(C)C(=O)/C=C/c1ccc(Oc2ccccc2)cc1	?	·	6µM*	?	6.3µM*
CCSc1nnc(NC(=O)c2cc(C)oc2C)s1	?	11µM*	17µM*	7.3µM*	?
CN1CCCN(S(=O)(=O)c2ccc3ccccc3c2)CC1	-5%	·	-2%	0%	0%
N/C(=N\OC(=O)c1cccc(Cl)c1)c1cccnc1	17%	11%	6.7µM*	10µM*	11%
NCCC[C@@H](CC(=O)N[C@@H]1CCNC[C@H]1C(=O)N[C@H](CC(=O)N[C@@H](CCC(=O)O)CC(=O)O)Cc1c[nH]c2ccccc12)NC(=O)C[C@H](Cc1ccccc1)NC(=O)[C@@H]1CCCC[C@H]1N	·	6%	·	·	·
Cc1nc2nc(NC(=O)c3ccc(C(C)(C)C)cc3)[nH]n2c(=O)c1C	·	6%	-13%	·	·
CC(=O)c1cccc(N2C(=NC(=O)C3CC3)SC3CS(=O)(=O)CC32)c1 (stereo not given)	-4%	·	1%	1%	0%
